Measured values reported in PubChem BioAssay (Tox21).
Activity calls are given as the source filed them. The call rests on the fitted dose curve.

Experiment: qHTS assay to identify small molecule agonists of the sonic hedgehog signaling (Shh) pathway (AID 1259368);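 further: NIH/3T3-derived 3T3Gli1-Luc cells carrying a stable Gli1-driven firefly luciferase reporter; nearly all actives have a fitted effect of over 15% in size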
Settings: NIH/3T3 Gli1-Luc reporter, luciferase, 24 h; series mostly up to 92.4 µM
Text: National Center for Advancing Translational Sciences [NCATS]
NIH Chemical Genomics Center [NCGC]
U.S. Environmental Protection Agency [EPA]
National Institutes of Environmental Health Sciences [NIEHS]
National Toxicology Program [NTP]
The sonic hedgehog (Shh) pathway is essential for normal embryonic development. Dysregulation of the Shh pathway can cause severe developmental defects in organs. Therefore chemicals that interfere with the pathway are potential developmental toxicants. A cell line designated 3T3Gli1-Luc (DMB/OARSA/CFSAN/FDA, Laurel, MD), a NIH/3T3 derived clone containing stably integrated Gli1-Luc reporter is used to detect chemical interference of the Shh pathway, by changes in the expression of the firefly Luc gene under the control of the Gli1 transcriptional response element. This cell line was used to screen Tox21 libraries for identifying and prioritizing the potential developmental toxicants that interfere Shh pathway.
3T3 Gli1-Luc cells were dispensed at 2,000 per well in 5uL of culture medium into white solid bottom 1536-well plates (Greiner Bio-One, Monroe, NC) using a Multidrop Combi (Thermo Scientific, Waltham, MA) dispenser. The assay plates were incubated at 37 C and 5% CO2 for 4hr, and then 23nL of compounds dissolved in DMSO and positive control were transferred using a Pintool station (Wako, San Diego, CA). The assay plates were incubated at 37C and 5% CO2 for 24hr. For luciferase read, 4uL of Amplite Luciferase reporter gene assay reagent (AAT Bioquest, Inc. Sunnyvale, CA) was added to each well of the assay plates using Flying Reagent Dispenser (FRD, Aurora Discovery, San Diego, CA) and incubated at room temperature for 30min. The luminescence signal was measured using a ViewLux plate reader (Perkin Elmer, Shelton, CT).

SMILES | outcome
C[C@H]1CCC[C@H](O)CCCCCc2cc(O)cc(O)c2C(=O)O1 | inactive
Cc1nc(N)nc(N)n1 | inactive
N#Cc1ccncc1 | inactive
CC(COc1ccc(Oc2ccccc2)cc1)Oc1ccccn1 (stereo not given) | inactive
Clc1cccc(N2CCNCC2)c1 | inactive
COc1cc(C[C@@H](C)N)c(OC)cc1C | inactive
CC(=O)CC(c1ccc(Cl)cc1)c1c(O)c2ccccc2oc1=O (stereo not given) | inactive
Nc1n[nH]c(N)n1 | inactive
CNC(=O)O/N=C(\C)SC | inactive
O=P(O)(Oc1ccccc1)Oc1ccccc1 | inactive
CNCC(=O)c1ccc(O)c(O)c1 | inactive
CCOP(=S)(Oc1cnc(C(C)(C)C)nc1)OC(C)C (stereo not given) | inactive
CCOP(=S)(OCC)Oc1cc(-c2ccccc2)on1 | inactive
ClC(Cl)Br | inactive
COC(C)(C)C | inactive
CC1CCC(=O)O1 (stereo not given) | inactive
Nc1ccccc1Cl | inactive
COc1ccc2c(c1OC)CN1CCc3cc4c(cc3C1C2)OCO4 (stereo not given) | inactive
CCCCP(CCCC)CCCC | inactive
CC(C)COP(=O)(OCC(C)C)OCC(C)C | inactive

SMILES | outcome
CNC(=O)Oc1ccccc1C1OCCO1 | inactive
c1cc2c(c(N3CCNCC3)c1)OCCO2 | inactive
O=C(Nc1ccccc1)c1ccccc1I | inactive
N#CCNCC#N | inactive
CCC(C)(C)c1cc(-n2nc3ccccc3n2)c(O)c(C(C)(C)CC)c1 | inactive
O=C(CCN1CC1)OCC(CO)(COC(=O)CCN1CC1)COC(=O)CCN1CC1 | inactive
CN(C)CCc1ccc(O)cc1 | inactive
c1ccc(N2CCNCC2)cc1 | inactive
Cc1cccc(C#N)c1 | inactive
N#CC(CCc1ccc(Cl)cc1)(Cn1cncn1)c1ccccc1 (stereo not given) | inactive
CCOC(=O)C(c1c(O)c2ccccc2oc1=O)c1c(O)c2ccccc2oc1=O | inactive
CCOP(=O)(OCC)OP(=O)(OCC)OCC | inactive
CCOC(=O)N(C)C(=O)CSP(=S)(OCC)OCC | inactive
CCN(CC)C(C)C(=O)c1ccccc1 (stereo not given) | inactive
CC1(C)COP(Oc2ccccc2)OC1 | inactive
COC(=O)COc1ccc(Cl)cc1Cl | inactive
OCCSCSCCO | inactive
C1CCC(C2CCCCC2)CC1 | inactive
CCOP(=S)(OCC)SCSc1ccc(Cl)cc1 | inactive
CN/C(=N\[N+](=O)[O-])NCC1CCOC1 (stereo not given) | inactive
